# Assay results from PubChem BioAssay (NCI).
# Compounds without any hit were thinned out: in the full panel of roughly 83,000, 20% have a hit.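 The test compound was applied at a single concentration to cells in 96-well plates for 48 hours, and percent growth was recorded.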 A number with no mark means an inactive call. Calls of active or inactive are those of the source. Rule for the calls: active = growth percent below 10; inactive = the rest.
# System: K-562 leukemia
# Assay: NCI-60 one-dose screen, 48 h (100 = growth as untreated, 0 = no growth, -100 = all killed)
# Details: 10 µM unless noted
row,Structure (SMILES),growth
1,CCCCCCCCCCCCCCCCCC1=NC(C)(C)CN1CC(C)O (stereo not drawn),-25.7% (active)
2,C#CC#CC#CC#CC#CC#CC#CC#CCC1OC[C@H](COC(=O)O[C@@H](C(=O)O[C@H]2C[C@@]3(O)[C@@H](OC(=O)c4ccccc4)[C@@H]4[C@]5(OC(C)=O)CO[C@@H]5C[C@H](O)[C@@]4(C)C(=O)[C@H](OC(C)=O)C(=C2C)C3(C)C)[C@@H](NC(=O)c2ccccc2)c2ccccc2)O1 (stereo partly drawn),15.5%
3,Cc1ccc(Cl)cc1NC(=O)c1sc2nc3c(cc2c1N)C(=O)CCC3,33.6%
4,CC(=O)Oc1ccc(OC(C)=O)c2ccccc12,49.6%
5,O=C(NNC(=O)c1nc2cc(F)ccc2n2cccc12)c1cnccn1,18.2%
6,C[C@H](C(=O)N(CCc1ccc(Cl)c(Cl)c1)Cc1cncs1)[C@@H]1CC[C@H](C[C@H](C)n2cc(CN3CCC(c4ccc(Cl)cc4)CC3)nn2)O1,-75.9% (active)
7,O=C(CC(=O)Nc1cccc(C(=O)O)c1)Nc1cccc(C(=O)O)c1,111%
8,C=C1CC[C@@H]2C(C)(C)[C@@H](O)CC[C@@]2(C)[C@@H]1COc1ccc2ccc(=O)oc2c1,53.3%
9,CCS/C(Nc1ccccc1)=C(\C#N)C(=O)Nc1ccc(OC)cc1,7.34% (active)
10,Nc1nc(NC(=O)Nc2ccc(C(=O)O)cc2)nn1-c1ccc(S(N)(=O)=O)cc1,102%
11,N#Cc1c(-c2ccccc2)nc(SCc2nnc(-c3ccc(Cl)cc3)o2)[nH]c1=O,84.1%
12,CCN(CC)c1ccc(/C=N/NC(=O)Cc2ccc(Nc3ccnc(C(F)(F)F)c3)cc2)c(O)c1,23.1%
13,CC[C@]12C=CCN3CC[C@@]4(c5ccc(OC)cc5N(C)[C@H]4[C@@](O)(C(=O)OC)[C@@H]1OC(=O)CCC[P+](c1ccccc1)(c1ccccc1)c1ccccc1)[C@@H]32,10.4%
14,Oc1c(CN2CCC(N3CCCCC3)CC2)cc(Cc2cc(CN3CCC(N4CCCCC4)CC3)c(O)c3ncccc23)c2cccnc12,5.46% (active)
15,Nc1c(C(=O)Nc2cccc(Cl)c2)sc2nc3c(cc12)CCCC3,48.3%
16,C=C(c1ccc(OC)c(/C=C/C(=O)c2ccc3c(c2)OCO3)c1)c1cc(OC)c(OC)c(OC)c1,6.89% (active)
17,CCCCCN(CCCCC)CC(O)c1cc(C)c2ccc3cc(C(C)C)ccc3c2c1 (stereo not drawn),-16.2% (active)
18,O=C1/C=C/[C@@H](O)[C@@H]2C[C@@H](O)C[C@H]2/C=C/CCC[C@H](CCO)O1,17.7%
19,CC(=O)/C(=C/c1ccc([N+](=O)[O-])cc1)C(=O)c1ccccc1,31.3%
20,CC1(C)CC[C@]23CC[C@]4(C)[C@H](CC[C@@H]5[C@@]6(C)C/C(=C/c7ccncc7)C(=O)C(C)(C)[C@@H]6CC[C@]54C)[C@H]2[C@H]1OC3,69.9%
21,CCCCCCCC/C=C\CCCCCCCCOc1ccc(CC(=O)NCC[N+]2(C)CCOCC2)cc1,62.8%
22,O=C(NNc1cnccn1)c1nc2cc(F)ccc2n2cccc12,10.8%
23,O=C(C1=Cc2cc3ccccc3n2Cc2cnnn21)c1ccc(O)cc1,11%
